Assay results: article PMC4552634, “A New Set of Chemical Starting Points with Plasmodium falciparum Transmission-Blocking Potential for Antimalarial Drug Discovery” (PLoS ONE, 2015)
The whole screen tested about 13,000 compounds, of which about 3,200 (25%) showed an effect of 50% or more. The list shows a part of the results.

What follows are compounds tested on P. falciparum stage V gametocytes. Settings: 48 h, 5 µM; inhibitor.
Set-up: BacTiter-Glo ATP luminescence viability of purified stage V gametocytes in 384-well plates, per cent inhibition versus DMSO

Compared with `NC(=O)c1cccc(Nc2nccc(Nc3ccc(Oc4c(Cl)cccc4Cl)c(Cl)c3)n2)c1` [TCMDC-138594], `COc1ccc(CC(=O)NC(CCCN2CCC(c3ccccc3)CC2)c2ccc(Cl)c(Cl)c2)cc1OC` (stereo not shown) [TCMDC-141901] is higher in “% Inhibition” value: -30.34% for the first, -2.836% for the second.

Compared with `N#Cc1ccc2[nH]cc(C(=O)CCCCCN(Cc3ccccc3)Cc3ccccc3)c2c1` [TCMDC-131257], `N#Cc1cccc(C(O)CN(Cc2ccccc2)Cc2ccccc2)c1` (stereo not shown) [TCMDC-131250] is higher in “% Inhibition” value: 33.92% for the first, 62.4% for the second.

Compared with `OC(CN(Cc1ccccc1)Cc1ccccc1)Cn1c2ccc(Cl)cc2c2cc(Cl)ccc21` (stereo not shown) [TCMDC-125720], `CC(=O)Nc1ccc(CN(Cc2ccc(F)cc2)Cc2cccc(Oc3ccccc3)c2)cc1` [TCMDC-140033] is lower in “% Inhibition” value: 14.45% for the first, -16.62% for the second.

First: Cc1cc(C(F)(F)F)cc(-n2ncc(-c3ccc(C(=O)NCCNCc4ccccc4)cc3)c2N)n1 [TCMDC-136659]
Second: CS(=O)(=O)N(c1cccc(F)c1)c1cc(C(=O)N[C@@H](Cc2ccccc2)[C@H](O)CNCc2cccc(C(F)(F)F)c2)cc(N2CCCC2=O)c1 [TCMDC-138921]
The “% Inhibition” value of the first is lower: -53.07% for the first, -9.659% for the second.

Going from `CCc1c[nH]c2c(N(c3ccccc3)S(C)(=O)=O)cc(C(=O)N[C@@H](Cc3ccccc3)[C@H](O)CNC(C)(C)CCCC(C)C)cc12` [TCMDC-135319] to `CCc1c[nH]c2c(N(c3ccccc3)S(C)(=O)=O)cc(C(=O)N[C@@H](Cc3ccccc3)[C@H](O)CNCc3cccc(C(F)(F)F)c3)cc12` [TCMDC-135318], the “% Inhibition” value falls from 124.7% to 91.8%.

Compared with `CS(=O)(=O)N(c1ccc(F)cc1)c1cc(C(=O)N[C@@H](Cc2ccccc2)[C@H](O)CNCc2cccc(C(F)(F)F)c2)cc(N2CCCC2=O)c1` [TCMDC-138920], `CCNc1cc(C(=O)N[C@@H](Cc2ccccc2)[C@H](O)CNC(C)(C)CCCC(C)C)cc(N2CCCC2=O)c1` [TCMDC-138889] is higher in “% Inhibition” value: -15.57% for the first, 7.674% for the second.

Going from `CN=C(NC)c1cccc(NC(=O)C=Cc2ccc(C=CC(=O)Nc3cccc(C(=NC)NC)c3)cc2)c1` [TCMDC-137213] to `O=C(N/C=N/c1cc([N+](=O)[O-])c(-c2cccnc2)n1-c1ccc(O)cc1)c1ccccc1` [TCMDC-125227], the “% Inhibition” value falls from 18.83% to -2.82%.

First: CCc1cc2c(=O)c(-c3nc(C)cs3)c([C@H](N)Cc3ccc(O)cc3)oc2cc1O [TCMDC-124111]
Second: O=S(=O)(c1csc2ccccc12)N(CCC(O)(C(F)(F)F)C(F)(F)F)Cc1cccc(O)c1 [TCMDC-133478]
The “% Inhibition” value of the first is lower: 0.6377% for the first, 82.79% for the second.

Going from `O=C(Nc1cccc(CN2CCN(Cc3cccc(O)c3)CC2)c1)c1cc2ccccc2s1` [TCMDC-134623] to `O=S(=O)(c1cc2ccccc2s1)N(CCC(O)(C(F)(F)F)C(F)(F)F)Cc1cccc(O)c1` [TCMDC-133477], the “% Inhibition” value rises from -8.756% to 95.75%.

First: COC(=O)c1cccc(CN(CCC(O)(C(F)(F)F)C(F)(F)F)C(=O)CC2CCCC2)c1 [TCMDC-133482]
Second: O=S(=O)(c1cc(Cl)sc1Cl)N(CCC(O)(C(F)(F)F)C(F)(F)F)Cc1cccc(O)c1 [TCMDC-133476]
The “% Inhibition” value of the first is higher: 48.89% for the first, 47.79% for the second.

Compared with `O=S(=O)(c1cccc(Cl)c1F)N(CCC(O)(C(F)(F)F)C(F)(F)F)Cc1cccc(O)c1` [TCMDC-133479], `O=S(=O)(c1ccc(Oc2ccccc2)cc1)N(CCC(O)(C(F)(F)F)C(F)(F)F)Cc1cccc(O)c1` [TCMDC-133480] is higher in “% Inhibition” value: 57.98% for the first, 74.25% for the second.
